PubChem BioAssay AID651995 (Sanford-Burnham Center for Chemical Genomics, 2013)
About 480 (19%) of roughly 2,500 compounds were called active.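 Rule for the calls: active = mean inhibition above about 25% (limit read from the data); inactive = the rest.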 Only a selection was taken, and actives are over-represented in it overall.

test: inhibitors of Wnt3a-driven luciferase in Wnt-LIGHT cells – cell-based, luminescence, single concentration, counter-screen for Gli-SUFU antagonist project, confirmation (AID 651995); settings: Wnt3a-driven luciferase reporter, at 6.25 µM, hits give high values

| SMILES | inhibition |
| --- | --- |
| CCOc1cccc(=NC2CCCCC2)c2c(C)[nH]c(C)c12 | 26.5% (active) |
